For 22 compounds, outcome and AC50 results are on record in PubChem BioAssay (EPA / NIEHS).

Experiment [1] is described as follows: APR_HepG2_MitoMembPot_72hr: Apredica 72-hour HepG2 Assay for Mitochondrial Membrane Potential (AID 2282917). The conditions noted are these: imaging, actives raise or lower the signal. The gist of the method:
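HepG2 cells dosed 72 hr with compound at 0.39–200 uM in duplicate, 0.5% v/v DMSO final. Mitochondria stained with 250 nM MitoTracker Red CMXRos for 30 min before formaldehyde fixation, imaged by high-content fluorescence; bidirectional fit versus DMSO.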

A short description of experiment [2]: APR_HepG2_MitoticArrest_72hr: Apredica 72-hour HepG2 Assay for Mitotic Arrest (AID 2282918). The conditions noted are these: high-content imaging, actives raise or lower the signal. A digest of the protocol:
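Read-out is phospho-histone H3 immunofluorescence with Hoechst nuclear segmentation, imaged at 20x. Human HepG2 liver cells received ten concentrations (0.39–200 uM, final DMSO 0.5% v/v) for 72 hr before fixation. Gain or loss of signal was fitted relative to DMSO.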

A short description of experiment [3]: APR_HepG2_MicrotubuleCSK_72hr: Apredica 72-hour HepG2 Assay for Microtubule CSK Stabilty (AID 2282919). The settings on record: HepG2 microtubule cytoskeleton, high-content imaging, actives raise or lower the signal. A digest of the protocol: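 HepG2 cells were exposed 72 hr to compound at 0.39–200 uM in duplicate (0.5% DMSO final), then fixed and permeabilized. Alpha-tubulin immunofluorescence was imaged by high-content microscopy, with bidirectional fitting against DMSO and taxol as positive control.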

Experiment [4] in a line: APR_HepG2_P-H2AX_24hr: Apredica 24-hour HepG2 Assay for H2AX Phosphorylation (AID 2282920). The conditions noted are these: high-content imaging, actives raise or lower the signal. The gist of the method:
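HepG2, 24 hr, cpd 0.39–200 uM (10 conc, duplicate), DMSO 0.5% v/v final. Fix 3.7% formaldehyde, Triton X-100 permeabilize, anti-phospho-H2A.x 1:200 + Hoechst 2 ug/mL. Imaged, bidirectional fit vs DMSO.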

Experiment [5] in a line: APR_HepG2_StressKinase_72hr: Apredica 72-hour HepG2 Assay for Stress Kinase (AID 2282921). The conditions noted are these: HepG2 stress kinase (phospho-c-Jun) imaging, actives raise or lower the signal. A digest of the protocol: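 Dose 0.39–200 uM (10 pts, duplicate), 0.5% DMSO; 72 h; fix 3.7% formaldehyde 30 min RT; Triton permeabilize; anti-phospho-c-Jun/Cy3 + Hoechst 60 min RT; image 20x; fit gain/loss vs DMSO.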

Experiment [6] can be described thus: APR_HepG2_StressKinase_24hr: Apredica 24-hour HepG2 Assay for Stress Kinase (AID 2282922). The conditions noted are these: HepG2 stress kinase (phospho-c-Jun) imaging, actives raise or lower the signal. A digest of the protocol: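 HepG2 cells exposed 24 h to 0.39–200 uM compound in duplicate (0.5% v/v DMSO final). Cells fixed in 3.7% formaldehyde, permeabilized and immunostained for phospho-c-Jun; read by high-content fluorescence imaging, fitted bidirectionally against DMSO.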

A short description of experiment [7]: APR_HepG2_p53Act_72hr: Apredica 72-hour HepG2 Assay for p53 Activation (AID 2282923).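 Further: average cellular p53 protein immunofluorescence intensity in HepG2 cells.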 The conditions noted are these: high-content imaging, actives raise or lower the signal. The gist of the method:
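10-pt conc. 0.39–200 uM, duplicate, 0.5% DMSO; 72 hr exposure; 3.7% formaldehyde fix, 0.5% Triton perm; sheep anti-p53/Cy5 + Hoechst; ArrayScan 20x, 6 images/well; gain/loss fit vs DMSO.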

Experiment [8] in a line: APR_HepG2_MitoMass_72hr: Apredica 72-hour HepG2 Assay for Mitochondrial Mass (AID 2282924).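 Further: MitoTracker Red CMXRos stain intensity per cell imaged as mitochondrial mass.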 The conditions noted are these: high-content imaging, actives raise or lower the signal. A digest of the protocol:
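HepG2 cells dosed 72 hr at 0.39–200 uM (0.5% DMSO), in duplicate. MitoTracker Red CMXRos 250 nM loaded 30 min before formaldehyde fixation; high-content fluorescence imaging, bidirectional fit versus DMSO.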

Experiment [9] in a line: APR_HepG2_NuclearSize_72hr: Apredica 72-hour HepG2 Assay for Nuclear Size (AID 2282925). The conditions noted are these: high-content imaging, actives raise or lower the signal. The gist of the method:
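HepG2 cells dosed 72 h at 0.39–200 uM (10 concentrations, duplicate) in 0.5% v/v DMSO final. Fixed, Hoechst 33342-stained nuclei imaged; nuclear diameter measured by automated image analysis. Bidirectional fit versus DMSO.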

Experiment [10] is described as follows: APR_HepG2_P-H2AX_72hr: Apredica 72-hour HepG2 Assay for H2AX Phosphorylation (AID 2282916).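 Further: phospho-histone H2A.x immunostain intensity per cell marking DNA damage.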 The conditions noted are these: imaging, actives raise or lower the signal. The gist of the method: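 HepG2; cpd 0.39–200 uM ×10 conc, duplicates; 0.5% DMSO; 72 hr. Fix 3.7% formaldehyde 30 min RT, 0.5% Triton X-100 10 min. Anti-phospho-H2A.x 1:200 + Hoechst 2 ug/mL, 60 min RT; ArrayScan imaging.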

Structures are written as SMILES. Active and inactive are the calls of the source. How the source made its calls: active means hit-call score of the fitted dose curve at least 0.9, where 1 is the maximum; inactive means score below 0.9.

Take `CC(O)CN(CCN(CC(C)O)CC(C)O)CC(C)O` (centres undefined): the call in experiment [1], in [2], in experiment [3], in [4], in experiment [5] and in experiment [6] was inactive. Moreover, the call in experiment [7], in experiment [8] and in [9] was inactive.

In the case of `Cc1c(-c2cccnc2)c2ccccc2n1CCCCC(=O)O`, the outcome in [10], in [1], in experiment [2], in experiment [3], in experiment [4] and in [5] was inactive. Also, the call in experiment [6], in experiment [7], in experiment [8] and in [9] was inactive.

In the case of `O=C(CCCCCCCCc1cccnc1)N1CCC(C=C(c2ccccc2)c2ccccc2)CC1`, the compound was classed as inactive in [10], in experiment [1], in [2], in [3], in [4] and in experiment [5]. The compound was called inactive in experiment [6], in experiment [7], in experiment [8] and in experiment [9].

For the compound `Cn1cnc([N+](=O)[O-])c1Sc1ncnc2nc[nH]c12`, the compound was classed as inactive in [10], in [1], in [2], in [3], in [4] and in experiment [5]. Besides, the result in experiment [6], in experiment [7], in experiment [8] and in experiment [9] was inactive.

As to `CCOC(=O)CC(CC(=O)OCC)(OC(C)=O)C(=O)OCC`, the outcome in [10], in experiment [1], in [2], in [3], in [4] and in experiment [5] was inactive. Further, the call in experiment [6], in [7], in [8] and in experiment [9] was inactive.

As to `CNS(=O)(=O)c1cc(C(=O)N2CCC(CCN3C4CCC3CC(n3c(C)nc5ccccc53)C4)(c3cccc(F)c3)CC2)c(Cl)cc1F` (centres undefined), the compound was called inactive in experiment [1], in experiment [5], in experiment [7], in experiment [8] and in experiment [9]. For the same compound, the concentration at half-maximal activity (AC50) (commonly the concentration at which the activity in the assay is half-maximal) was 10.3 µM (active) in experiment [2], 65.2 µM (active) in experiment [3], 52.9 µM (active) in experiment [4] and 54.4 µM (active) in experiment [6].

In the case of `COC(=O)c1c(Cl)c(Cl)c(C(=O)OC)c(Cl)c1Cl`, the outcome in [1], in experiment [2], in experiment [3], in [4], in [5] and in experiment [6] was inactive. Further, the result in [7], in experiment [8] and in experiment [9] was inactive.

On to `O=C(O)CC(O)C(=O)O` (centres undefined), for which the compound was called inactive in experiment [1], in experiment [2], in experiment [3], in experiment [4], in [5] and in [6]. The compound was classed as inactive in [7], in experiment [8] and in experiment [9].

As to `CC(=O)OC[C@H]1O[C@@](COC(C)=O)(O[C@H]2O[C@H](COC(C)=O)[C@@H](OC(C)=O)[C@H](OC(C)=O)[C@H]2OC(C)=O)[C@@H](OC(C)=O)[C@@H]1OC(C)=O`, the call in [10], in experiment [1], in experiment [2], in experiment [3], in [4] and in [5] was inactive. For the same compound, the call in [6], in [7], in experiment [8] and in experiment [9] was inactive.

Regarding `CCN(C(=O)c1cc(C)cc(OC[C@H](C)Nc2ccncc2)c1)C(C)C`, the outcome in experiment [10], in experiment [1], in experiment [2], in experiment [3], in [4] and in experiment [5] was inactive. Further, the outcome in experiment [6], in [7], in [8] and in experiment [9] was inactive.

On to `CCCCCCCCCCCCCCCO`, for which the compound was called inactive in experiment [10], in experiment [1], in experiment [3], in [4], in experiment [5] and in experiment [6]. Moreover, the outcome in experiment [7], in [8] and in experiment [9] was inactive. For the same compound, in experiment [2], the AC50 is 95.6 µM (active).

For the compound `CCCCCCCCO`, the outcome in experiment [10], in experiment [1], in experiment [2], in [3], in [4] and in experiment [5] was inactive. The call in experiment [6], in experiment [7], in experiment [8] and in experiment [9] was inactive.

For `CCOC(=O)c1ccc(C2CCC(NC[C@H](O)COc3ccc(O)c(NS(C)(=O)=O)c3)CC2)cc1` (some centres undefined), the concentration at half-maximal activity (AC50) in experiment [10] was 14 µM (active); in [2], 20.3 µM (active); in [3], 41.9 µM (active); in experiment [4], 40 µM (active); in [6], 28.3 µM (active); in experiment [7], 14.5 µM (active). Moreover, the concentration at half-maximal activity (AC50) in experiment [9] was 22.7 µM (active). The outcome in [1], in experiment [5] and in experiment [8] was inactive.

Consider `CCCCC(CC)COC(=O)CCCCCCCCC(=O)OCC(CC)CCCC` (centres undefined), for which the AC50 in [10] was 68.2 µM (active); in experiment [1], 83.4 µM (active); in experiment [2], 111 µM (active); in experiment [3], 87.6 µM (active); in experiment [4], 116 µM (active); in experiment [8], 36.5 µM (active). Besides, the compound was called inactive in experiment [5], in [6], in [7] and in [9].

As for `O=C(OC[C@H]1O[C@@H](OC(=O)c2cc(O)c(O)c(OC(=O)c3cc(O)c(O)c(O)c3)c2)[C@H](OC(=O)c2cc(O)c(O)c(OC(=O)c3cc(O)c(O)c(O)c3)c2)[C@@H](OC(=O)c2cc(O)c(O)c(OC(=O)c3cc(O)c(O)c(O)c3)c2)[C@@H]1OC(=O)c1cc(O)c(O)c(OC(=O)c2cc(O)c(O)c(O)c2)c1)c1cc(O)c(O)c(OC(=O)c2cc(O)c(O)c(O)c2)c1`, the outcome in experiment [10], in [2], in experiment [3], in experiment [4], in [5] and in experiment [6] was inactive. The AC50 in [1] was 15.1 µM (active); in [7] it was 23.2 µM (active); in experiment [8], 14.5 µM (active); in [9], 18.7 µM (active).

On to `C1=CCCC=CCCC=CCC1`, for which the compound was classed as inactive in experiment [1], in experiment [2], in experiment [3], in experiment [4], in experiment [5] and in experiment [6]. The outcome in experiment [7], in experiment [8] and in [9] was inactive.

Take `CC1=CC(=O)CC(C)(C)C1`: the call in experiment [1], in experiment [2], in experiment [3], in experiment [4], in [5] and in experiment [6] was inactive. The compound was called inactive in experiment [7], in [8] and in experiment [9].

On to `O=C1CCCCCN1`, for which the call in experiment [1], in [2], in [3], in [4], in [5] and in [6] was inactive. In addition, the call in experiment [7], in experiment [8] and in experiment [9] was inactive.

As for `CCCN(C1CCN(C(=O)C2CCNCC2)CC1)[C@@H]1CCc2ccc(OC)cc2C1`, the compound was called inactive in experiment [1], in experiment [3], in [5], in experiment [6] and in experiment [9]. Moreover, the AC50 in experiment [2] is 53 µM (active); in [4], 80.8 µM (active); in experiment [7] it was 68.9 µM (active); in experiment [8], 111 µM (active).

On to `Clc1nc(Cl)c(Cl)c(Cl)c1Cl`, for which the compound was classed as inactive in [1] and in [3]. Also, the concentration at half-maximal activity (AC50) in [2] was 34.1 µM (active); in [4], 41.2 µM (active); in experiment [5], 68.5 µM (active); in experiment [6], 53.2 µM (active); in experiment [7], 25 µM (active); in [8], 89.9 µM (active). In experiment [9], the concentration at half-maximal activity (AC50) was 96.9 µM (active).

In the case of `CC1(C)C(=O)N(Br)C(=O)N1Br`, the outcome in experiment [1], in experiment [2], in [3], in experiment [4], in experiment [5] and in experiment [6] was inactive. Further, the compound was classed as inactive in [7], in [8] and in [9].

Regarding `CN(C)c1ccc(N=NS(=O)(=O)O)cc1`, the outcome in experiment [1], in experiment [2], in experiment [3], in experiment [4], in experiment [5] and in experiment [6] was inactive. For the same compound, the compound was called inactive in experiment [8] and in experiment [9]. Also, the AC50 in [7] is 57 µM (active).
